PfGluPho inh = PfG6PD (Plasmodium falciparum) enzyme inhibition. PfGluPho enzyme, NADPH resazurin-diaphorase fluorescence. inhibition, % at 20 µM. 350,000 tested, 0.78% active. AID 504690;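 active = inhibition reaching at least a set limit at 20 µM in the primary screen, cut at about 59% in these data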
PfM18AAP inh = PfM18AAP enzyme inhibition; recombinant PfM18AAP, H-Glu-NHMec fluorogenic cleavage; inhibition, % at 7.35 µM; 290,000 tested, 1.2% active; AID 1822;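 active = inhibition above the campaign mean inhibition over all tested compounds plus 3 SD, cut at about 28% in these data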
PHOSPHO1 inh = blocks human PHOSPHO1 phosphatase activity; Q8TCT1; recombinant PHOSPHO1, absorbance phosphatase assay; inhibition, % at 13.3 µM; 290,000 tested, 1.1% active; in the data active = inhibition above about 60%
Target sequence (Q8TCT1 whole entry, looked up): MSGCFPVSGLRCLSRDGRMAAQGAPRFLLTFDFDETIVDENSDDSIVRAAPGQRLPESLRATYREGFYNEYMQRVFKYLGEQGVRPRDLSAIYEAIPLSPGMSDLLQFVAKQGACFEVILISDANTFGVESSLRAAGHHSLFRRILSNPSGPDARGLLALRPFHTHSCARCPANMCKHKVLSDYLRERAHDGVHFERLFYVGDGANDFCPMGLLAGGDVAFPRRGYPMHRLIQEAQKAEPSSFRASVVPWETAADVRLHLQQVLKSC
H9c2 protect = modulators protecting cardiomyocytes from myocardial damage | protection from H2O2 cell death, % at 20 µM | H9c2 cardiomyocytes, H2O2 injury protection, ATPLite, 2 h | 360,000 tested, 0.63% active;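 active = compounds giving at least 50% protection of heart cells from peroxide-induced death in the single-dose screen, raw or plate-pattern-corrected value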
ALR inh = inhibitors of human sulfhydryl oxidase ALR. 290,000 tested, 3.8% active. P55789. inhibition, % (no concentration beside the values). AID 485317. purified ALR, DTT oxidation, H2O2 HRP-luminol luminescence;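 active = mean replicate inhibition above about 79%, with every replicate also reaching it, limit read from the data; inconclusive = only one of the two criteria met; inactive = mean below limit and not every replicate reaching it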
Target sequence (P55789 whole entry, looked up): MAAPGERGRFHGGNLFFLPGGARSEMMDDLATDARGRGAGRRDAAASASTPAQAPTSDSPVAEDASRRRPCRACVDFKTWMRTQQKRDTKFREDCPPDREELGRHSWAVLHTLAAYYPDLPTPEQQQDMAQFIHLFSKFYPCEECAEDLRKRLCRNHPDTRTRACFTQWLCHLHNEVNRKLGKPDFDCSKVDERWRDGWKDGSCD
Of the large screens only hits and unclear results are named; the others gave an inactive call. Shown are actives, neighbours in structure and some others; about 5.6% of the full set was active somewhere.

COc1cc(-c2cc(C(=O)Nc3ccc(O)cc3)c3ccccc3n2)cc(OC)c1OC	none (no result: ALR inh)
CN(C)c1ccc(/C=C(\C#N)C(=O)NCc2ccco2)cc1	none (no result: PfGluPho inh, H9c2 protect, ALR inh)
CC1=NN(C(N)=S)C(=O)C1N=Nc1ccc(F)cc1 (stereo unspecified)	none (no result: ALR inh)
Cc1ccc(NC2CCCN(C(=O)c3ccoc3)C2)cc1C (stereo unspecified)	ALR inh 99
CC(C)OC(=O)C1C(=O)CC(C)(O)C(C(=O)OC(C)C)C1c1ccc(F)cc1 (stereo unspecified)	none
O=C(COc1ccccc1O)Nc1ccc(Cl)cc1	none
COc1ccc(NC2CCCN(C(=O)CCN3CCCC3=O)C2)cc1OC (stereo unspecified)	ALR inh 99
COc1ccc(Nc2nnc(SCc3cc([N+](=O)[O-])cc4c3OCOC4)s2)cc1	PHOSPHO1 inh 78.5
O=C(NCc1cccc(C(F)(F)F)c1)c1[nH]c(C(F)(F)F)nc1-c1ccccc1	none (no result: PfGluPho inh, PfM18AAP inh, PHOSPHO1 inh, ALR inh)
Nc1ccc(Nc2nc(-c3ccncc3)cs2)cc1	PHOSPHO1 inh 80.9
CN=C1NC(C)(C)C2CCC(C)(CC2)S1	none (no result: PfM18AAP inh, PHOSPHO1 inh, ALR inh)
O=[N+]([O-])c1ccc(Nc2ccccc2O)c2nonc12	ALR inh 99
Cc1ccc(NC2CCCN(C(=O)c3ccccn3)C2)cc1C (stereo unspecified)	ALR inh 99
CC1(C)CC(=O)C=C(OC(=O)c2ccc(Cl)cc2)C1	ALR inh 97.8
COc1cc(/C=C2/C(=N)N3C(=NC2=O)SN=C3S(C)(=O)=O)ccc1OS(=O)(=O)c1ccc(C)cc1	none
CCc1c(O)nc(SCC(=O)Nc2nc3ccccc3s2)n(C2CCCCC2)c1=O	ALR inh 92
CCc1nnc(NC(=O)C(c2ccccc2)c2ccccc2)s1	none
Brc1ccccc1OCCCOc1cccc2cccnc12	none
CN1CCCN(C(=O)CNC(=O)c2ccc(Cl)cc2Cl)CC1	none (no result: PfM18AAP inh, PHOSPHO1 inh)
OC(Cc1cccnc1)(c1ccccc1)c1ccccc1	none (no result: PfM18AAP inh, PHOSPHO1 inh, ALR inh)
CN1CCN(C(=O)C2CCCN(S(=O)(=O)c3ccc(Br)cc3)C2)CC1 (stereo unspecified)	none
CCOC(=O)C1CCCN(C(=O)C2CCN(S(=O)(=O)CC)CC2)C1 (stereo unspecified)	PHOSPHO1 inh 60
CCC(C)(C)C1CCC(=NNc2nc3ccccc3[nH]2)CC1 (stereo unspecified)	none
CC(=O)n1nc(-c2ccco2)nc1N	none
O=S(=O)(Nc1ccc(N2CCOCC2)cc1)c1ccc(F)cc1	ALR inh inconclusive
Cc1ccc(/C=C/C(=O)c2c(C)nc3ccccn23)cc1	ALR inh 98
COc1ccc(NC(=O)N(C)C[C@H]2Oc3c(NS(=O)(=O)c4cccs4)cccc3C(=O)N([C@@H](C)CO)C[C@@H]2C)cc1	none (no result: PfM18AAP inh, PHOSPHO1 inh)
O=C(CCl)Nc1cc(-c2ccccc2)nn1-c1ccccc1	ALR inh 98
COc1ccc(NC(=O)CSc2nc3c(sc4ccccc43)c(=O)n2CCCN2CCCC2)cc1	ALR inh 99
COc1ccc2c3c([nH]c2c1)C(C)N(CCC(=O)NN)CC3 (stereo unspecified)	none
CN1C(=O)CSC1=Nc1ccc(Br)cc1	none (no result: PHOSPHO1 inh, ALR inh)
Cc1ccc(-c2csc(N3CCC[C@@H]3C(=O)NCCn3c(-c4ccncc4)nc4ccccc43)n2)cc1	H9c2 protect 69
O=C(NCc1cnn(-c2ccc(F)cc2)c1)C1CCC(=O)N(C2CC2)C1 (stereo unspecified)	PHOSPHO1 inh 61.0
CCOc1ccc(NC(=O)CSc2nccn2C)cc1	ALR inh 99
CC(C)(C)OC(=O)NCCc1nnc(SCC(=O)Nc2cccc(Cl)c2)o1	none
Cc1ccc2nc(N(CCN3CCOCC3)C(=O)CCS(=O)(=O)c3ccccc3)sc2c1	none (no result: PfM18AAP inh, PHOSPHO1 inh)
CC(=O)N1CCN=C1SCc1ccc(Br)cc1	ALR inh 96.5
Cc1[nH]n(-c2cccc([N+](=O)[O-])c2)c(=O)c1-c1ccccc1	ALR inh 89
COc1ccc(CN2CCNC(=O)C2CC(=O)N(C)CC2CCOCC2)cc1C (stereo unspecified)	none (no result: PHOSPHO1 inh, ALR inh)
Brc1c(CSc2nc3ccccc3o2)nc2ncccn12	ALR inh 100
CCn1c(SCC(=O)Nc2ccc(N(C)C)cc2)nnc1C1CC1	ALR inh 99
O=C1c2cccc3c([N+](=O)[O-])ccc(c23)C(=O)N1c1ccc(Cl)cn1	PHOSPHO1 inh 93
CCOC(=O)[C@H]1[C@H]2COc3ccc(C)cc3[C@@H]2N2C(=O)c3cc(F)c(F)cc3NC(=O)[C@@]12C	none (no result: PfM18AAP inh, PHOSPHO1 inh, ALR inh)
O=C(CSc1nnc(CNC(=O)c2ccco2)o1)Nc1cccc(Cl)c1	none
CCOC(=O)C1=CN(CC2CCCCC2)CCC1=O	none (no result: PfM18AAP inh, PHOSPHO1 inh, ALR inh)
Cc1cc(=O)[nH]c2ccc(S(=O)(=O)N3CCOCC3)cc12	PHOSPHO1 inh 72.8
COc1ccc(-c2nc(CS(=O)(=O)CC(=O)NC3CCC(C)CC3)c(C)o2)cc1 (stereo unspecified)	ALR inh 98
Cc1cc(C)cc(C(=O)Oc2coc(CSc3nnc(NC(=O)C4CC4)s3)cc2=O)c1	none (no result: ALR inh)
CCOc1ccc(/C=N/n2c(-c3ccccc3)n[nH]c2=S)cc1	none
CN(C(=S)NC(=O)C12CC3CC(CC(C3)C1)C2)c1ccc(O)cc1	PfGluPho inh 103 (no result: PfM18AAP inh, PHOSPHO1 inh, ALR inh)
COc1ccccc1NCCC(=O)OCC(=O)Nc1cc([N+](=O)[O-])ccc1F	ALR inh 93 (no result: PfM18AAP inh, PHOSPHO1 inh)
Cc1oc(-c2cccc(Cl)c2)nc1CS(=O)(=O)CC(=O)NCCN1CCCC1	none
COc1ccc(N2CCN(C(=O)CCCn3c(=O)[nH]c4ccsc4c3=O)CC2)cc1	none
O=S(=O)(Nc1ccc(N2CCCCC2)cc1)c1ccc(F)cc1F	none
CCn1c(COc2ccc(Cl)cc2)nnc1SCc1nc2ccccc2[nH]1	PHOSPHO1 inh 91
Cc1cccc(/C=N/NC(=O)C(C)Nc2cccc3ccccc23)n1 (stereo unspecified)	PHOSPHO1 inh 80.3
CCOC(=O)C1(C)CCN1C(=O)c1ccc(OC)c(F)c1 (stereo unspecified)	none (no result: PfGluPho inh, PfM18AAP inh, PHOSPHO1 inh, ALR inh)
Cc1cc(C)c(C)c(C(=O)CSc2nnc(C)c(=O)[nH]2)c1C	PHOSPHO1 inh 89 (no result: PfGluPho inh, H9c2 protect, ALR inh)
Cc1cc(=O)[nH]c(N=N/C(=N/Nc2ccc(O)cc2)c2ccccc2)n1	PHOSPHO1 inh 92
COc1ccc(Cc2nc3ccc(C(=O)NC(C)Cc4ncccc4C)cc3o2)cc1OC (stereo unspecified)	none
COc1ccc(CCN2CC(C(=O)NCCN3CCOC3=O)CCC2=O)cc1 (stereo unspecified)	none
CC[n+]1c(C)sc2sc3ccccc3c21	PfM18AAP inh 60.3 (no result: PfGluPho inh, H9c2 protect)
O=C(NNc1ccc(F)cc1)c1c(F)cccc1Cl	PfM18AAP inh 29.9
Cc1ccccc1Cn1nnc(-c2ccc(F)cc2)n1	ALR inh 93
COc1ccc(-c2[nH]nc3c2C(c2ccsc2)C(C#N)=C(N)O3)cc1 (stereo unspecified)	none
Cc1cc(C(=O)Nc2ccccc2Cc2ccccc2)no1	PHOSPHO1 inh 66

Source: PubChem
